Screening results (PubChem BioAssay)
This is a sample that favours compounds with a hit; in the whole collection about 4.1% have one here.
DAX1 inh-1: DAX1 (NR0B1) inhibitors, primary screen, cell-based, HEK293, Gal4-DAX1, luciferase luminescence; HEK293 Gal4-DAX1 luciferase reporter; inhibition, % at 6.75 µM; actives 0.99% (n = 340,000); AID 504766, 2011;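 active = inhibition above the mean over all tested compounds plus 3 SD, cut at about 4.2% in these data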;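 also: 0% = DAX1-transfected cells with DMSO and 100% = empty-vector control cells with DMSO; inhibition shows as a rise in luminescence from relieved DAX1 repression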
Target sequence (P51843 207-470 limits assumed): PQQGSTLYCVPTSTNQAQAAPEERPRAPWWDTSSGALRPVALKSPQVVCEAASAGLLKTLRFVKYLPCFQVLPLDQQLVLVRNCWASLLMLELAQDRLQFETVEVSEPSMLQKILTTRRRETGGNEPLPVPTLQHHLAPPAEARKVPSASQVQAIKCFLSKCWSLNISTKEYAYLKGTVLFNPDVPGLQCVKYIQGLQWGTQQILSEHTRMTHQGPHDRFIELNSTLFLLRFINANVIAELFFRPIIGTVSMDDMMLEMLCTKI
DAX1 inh-2: DAX1 (NR0B1) inhibitors on StAR promoter, primary screen, cell-based, luminescence, SF-1 (NR5A1), full-length DAX-1. inhibition, % at 6.8 µM. actives 1.1% (n = 370,000). HEK293T StAR-luciferase reporter, SF-1/DAX-1 repression relief;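 active = inhibition above the mean over all tested compounds plus 3 SD, cut at about 3.6% in these data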;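 also: 0% = DAX-1 cells with DMSO and 100% = cells lacking DAX-1 with DMSO; higher inhibition means more luminescence from relief of DAX-1 repression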
hgDAF12 agonist: H. glycines DAF-12 receptor agonists, primary screen, cell-based, luminescence, HEK293, GAL4 fusion, UAS-luciferase; actives 1.8% (n = 370,000); activation, % at 6.8 µM; Nuclear hormone receptor DAF-12 (Heterodera glycines), GAL4 fusion; HEK293 GAL4-hgDAF12 UAS-luciferase reporter, agonist luminescence; normalized to butyrate control;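 active = activation above a cutoff set at the mean of all screened compounds plus 3 SD, cut at about 10% in these data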;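 also: 0% = DMSO wells and 100% = sodium butyrate wells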
hcDAF-12 act: H. contortus DAF-12 nuclear receptor activators, primary screen, cell-based, luminescence, HEK293, lit1-tk-luc reporter; activation, % at 6.8 µM; actives 1.4% (n = 370,000); HEK293 hcDAF-12 lit1-tk-luc reporter; 0% DMSO, 100% Δ7-dafachronic acid;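 active = activation above the mean of all tested compounds plus 3 SD, cut at about 5.5% in these data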;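 also: 100% = response to 3 µM Δ7-dafachronic acid high control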
ssDAF-12 act: S. stercoralis DAF-12 nuclear receptor activators, primary screen, cell-based, luminescence, HEK293, GRIP1 co-expression, lit1-tk-luc | AID 652126, 2013 | Nuclear hormone receptor DAF-12 (Strongyloides stercoralis) | HEK293 ssDAF-12/GRIP1 lit1-tk-luc reporter; % of 3 µM dafachronic acid response | actives 1% (n = 370,000) | activation, % at 6.8 µM;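 active = activation above the mean over all tested compounds plus 3 SD, cut at about 0.9% in these data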;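 also: 0% = DMSO-only wells and 100% = 3 µM delta7-dafachronic acid wells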
* hit, by the source's call; / = not tested or not shown.

SMILES	DAX1 inh-1	DAX1 inh-2	hgDAF12 agonist	hcDAF-12 act	ssDAF-12 act
Cc1ccc([N+](=O)[O-])c(OCc2ncc(Cl)n2C)c1	0	0	4	5	1.1*
O=C(c1cc(Cl)cc(Cl)c1)N1CC[C@H]2[C@H](CCCN2Cc2ccc(F)cc2)C1	/	-1	-1	-2	-1
CN(C(=O)/C=C/c1ccccc1)C1CCS(=O)(=O)C1 (stereo unspecified)	2	0	2	1	-1
O=C(CNc1ccccc1)N/N=C/c1ccc2c(c1)OCO2	-1	0	0	0	-1
C/C(=N\NC(=O)c1ccc(F)cc1)c1ccc(NC(=O)Cc2ccccc2)cc1	1	4.1*	7	3	-1
Cc1cc(NC(=O)c2ccc(Cl)cc2)no1	2	3	11*	1	-1
Cc1cc(C)nc(S/C=C/C(=O)c2ccccc2F)n1	6.2*	1	0	-1	-2
Oc1ccc2ccccc2c1C=Nn1c(-c2n[nH]c3c2CCC3)n[nH]c1=S	/	-1	6	0	0
COc1ccc(C=NNc2ccc([N+](=O)[O-])cn2)cc1	2	3	11*	2	0
CCN(CC)C(=O)CC[C@H]1CC[C@]2(CCCN(Cc3ccccn3)C2)O1	/	-1	3	-1	-2
Cc1c(C(=O)Nc2cccc(F)c2)cnn1-c1ccccc1	3	2	10*	5	1.6*
Cc1cc(C)cc(OCCNC(=O)CCc2ccccc2)c1	-1	0	-1	0	-1
Cc1ccccc1N1CC(O)(c2cccs2)[N+]2=C1CCCC2 (stereo unspecified)	0	-1	0	0	1.8*
S=c1[nH]nc(-c2ccco2)n1-c1ccccc1Cl	-1	4.3*	3	1	0
O=C(Nc1ccc(CN2CCOCC2)cc1)c1ccc2ccccc2c1	0	2	13*	2	0
CCc1nc(SCC(=O)Nc2cc(C)on2)c2c(C)c(C)sc2n1	5.7*	0	-1	-2	0
CSc1nc2ccc(NC(=O)C3=NN(c4ccccc4)C(=O)CC3)cc2s1	-1	-1	-3	1	-1
O=C(CSc1nnc(-c2ccccc2)n1-c1ccc(Cl)cc1)Nc1cccc2ccccc12	/	-1	1	-3	-1
CCc1ccc(OC(=O)Nc2ccccc2)cc1	3	2	11*	6.2*	1
CC(C)CC(=O)NC(=S)Nc1cccc(NC(=O)c2ccccc2)c1	7.3*	-1	-2	-3	-2
O=C(C[n+]1ccc2ccccc2c1)c1ccccc1	4.8*	1	9	4	1
O=S1(=O)c2cc(Cl)ccc2N2CC[C@H](C2)N1Cc1ccc(Cl)c(Cl)c1	/	0	-1	-1	-1
CC(=O)N1CCN(c2ccc(NC(=O)c3ccccc3Cl)cc2)CC1	0	0	3	0	-1
COc1ccc2c(c1OC)C(=O)N(c1ccccn1)C2	1	2	13*	5.8*	1.3*
O=C1C(C2=NC(c3ccccn3)C3C(=O)N(c4ccccc4)C(=O)C23)=C(O)c2ccccc21 (stereo unspecified)	4.3*	0	-1	-2	-1
Cn1cc(CC(=O)NCc2ccc(F)cc2)c2ccccc21	-1	1	-1	-2	-1
O=C(CN1C(=O)NC2(CCCCCC2)C1=O)c1ccc(F)cc1	0	0	2	2	0
Cc1ccc(-n2nc3c(n2)/C(=N/O)CC/C3=N\O)cc1	-1	4.4*	12*	5	1
